According to PubChem BioAssay:

Assay: sensitizers of A549 cells to miR-34 induction, primary screen, imaging, A549 dox-inducible miR-34, nuclei and caspase counts (AID 1347080); note: test concentration not given here
Conditions: A549 miR-34 inducible, Hoechst nuclei count, 48 h; measured here: total cells with miR-34 induction; stronger effect = lower value

Structure (SMILES) | cell count
C#CC(N)CCC(=O)O (stereo not drawn) | 10600
C=CCN1CCc2c(cc(O)c(O)c2Br)[C@@H](c2ccccc2)C1 | 5920
N=C(N)c1ccc(N)cc1 | 8960
O=C1C2C=CC=CC2=NC(=S)N1CCN1CCC(=C(c2ccc(F)cc2)c2ccc(F)cc2)CC1 (stereo not drawn) | 9730
N.N.O=C(O)C1(C(=O)O)CCC1.[Pt+2] | 6330
[Li+] | 9680
COc1cc2c(CCNC(C)=O)c[nH]c2cc1O | 10100
OC1(c2ccc(Cl)cc2)CCN(Cc2c[nH]c3ccccc23)CC1 | 7020
N=C(N)c1ccccc1 | 10800
CC(=O)SCC[N+](C)(C)C | 10500
COc1cccc(C(=O)NCCN2CCN(c3ccc(Cl)cc3)CC2)c1 | 9900
OCC1NCC(O)C(O)C1O (stereo not drawn) | 9950
C=C/C(C)=C/[C@@]1(C)SC(=O)C(C)=C1O | 10800
CCCOC(=O)c1c(-c2ccccc2)nc(CC)c(C(=O)SCC)c1CCC | 9020
Oc1ccc(C2CNCc3sccc32)cc1O (stereo not drawn) | 10000
Nc1ncnc2c1nc(Sc1ccc(Cl)cc1)n2C1OC2COP(=O)(O)O[C@@H]2[C@@H]1O (stereo partly drawn) | 10500
O=C(O)CCC(C(=O)O)N1C(=O)c2ccccc2C1=O (stereo not drawn) | 10300
Nc1ncnc2c1nc(Br)n2C1OC2COP(=O)(O)O[C@@H]2C1O (stereo partly drawn) | 8440
Nc1nc(Nc2ccccc2)nc2c1ncn2[C@@H]1O[C@H](CO)[C@H](O)C1O (stereo partly drawn) | 9660
COc1ccc(NC(=O)/C=C/c2ccc(Cl)cc2)cc1 | 7420
C=CCn1c(=O)c2c(nc(-c3ccc(S(=O)(=O)O)cc3)n2C)n(C)c1=O | 10300
N[C@H](CO)C(=O)O | 10300
N#Cc1cc([N+](=O)[O-])c2sc(C(N)=O)[n+]([O-])c2c1 | 7220

Same assay, conditions: A549 miR-34 inducible, Hoechst nuclei count, 48 h; measured here: total cells without miR-34 induction

Structure (SMILES) | cell count
CCCC(=O)NCCc1c2n(c3ccc(OC)cc13)CCCc1ccccc1-2 | 7960
Cn1ccnc1 | 10000
Nn1nnc2ccccc21 | 9990
CCCn1c(=O)c2[nH]c(-c3ccc(S(=O)(=O)O)cc3)nc2n(CCC)c1=O | 10400
C[C@H](O)C(=O)C1=Nc2c(nc(N)[nH]c2=O)NC1 | 10500
NC1(C(=O)O)CCc2cc(C(=O)O)ccc21 (stereo not drawn) | 11000
Nc1nc(Cl)nc2c1ncn2[C@@H]1O[C@H](CO)[C@H](O)C1O (stereo partly drawn) | 1750
N[C@H](C(=O)O)[C@H](O)C(=O)O | 10200
C=C1C(=O)O[C@@H]2[C@H]3O[C@]3(C)CCC=C(C)CC[C@@H]12 | 5500
C[C@@H]1C(=O)NC2=Nc3cccc(Cl)c3CN21 | 9450
CCNC(=O)[C@H]1O[C@@H](n2cnc3c(N)nc(NCCc4ccc(CCC(=O)O)cc4)nc32)C(O)[C@H]1O (stereo partly drawn) | 10000
Cc1nc(N=Nc2ccc(S(=O)(=O)O)cc2S(=O)(=O)O)c(COP(=O)(O)O)c(C=O)c1O | 9440
O=C(Nc1cccc(C(=O)Nc2ccc(S(=O)(=O)O)c3cc(S(=O)(=O)O)cc(S(=O)(=O)O)c23)c1)Nc1cccc(C(=O)Nc2ccc(S(=O)(=O)O)c3cc(S(=O)(=O)O)cc(S(=O)(=O)O)c23)c1 | 9220
Nc1nc2[nH]c(=O)cnc2c(=O)[nH]1 | 9560
O=[N+]([O-])c1ccc(CNc2nc(NCc3cccc(C(F)(F)F)c3)nc3nc[nH]c23)cc1 | 7740
N[C@@H](Cc1cnc[nH]1)C(=O)O | 10100
CC1(C)CCC(NC(=O)[C@@H](N)CCC(=O)O)CC1 | 9970
C#CC(N)CCC(=O)O (stereo not drawn) | 10100
C=CCN1CCc2c(cc(O)c(O)c2Br)[C@@H](c2ccccc2)C1 | 5430
N=C(N)c1ccc(N)cc1 | 8980

Structure (SMILES) | cell count
O=C1C2C=CC=CC2=NC(=S)N1CCN1CCC(=C(c2ccc(F)cc2)c2ccc(F)cc2)CC1 (stereo not drawn) | 9760
N.N.O=C(O)C1(C(=O)O)CCC1.[Pt+2] | 6070
[Li+] | 10900
COc1cc2c(CCNC(C)=O)c[nH]c2cc1O | 11000
OC1(c2ccc(Cl)cc2)CCN(Cc2c[nH]c3ccccc23)CC1 | 6940
N=C(N)c1ccccc1 | 10500
CC(=O)SCC[N+](C)(C)C | 10400
COc1cccc(C(=O)NCCN2CCN(c3ccc(Cl)cc3)CC2)c1 | 9720
OCC1NCC(O)C(O)C1O (stereo not drawn) | 10700
C=C/C(C)=C/[C@@]1(C)SC(=O)C(C)=C1O | 10300
CCCOC(=O)c1c(-c2ccccc2)nc(CC)c(C(=O)SCC)c1CCC | 8910
Oc1ccc(C2CNCc3sccc32)cc1O (stereo not drawn) | 10600
Nc1ncnc2c1nc(Sc1ccc(Cl)cc1)n2C1OC2COP(=O)(O)O[C@@H]2[C@@H]1O (stereo partly drawn) | 10500
O=C(O)CCC(C(=O)O)N1C(=O)c2ccccc2C1=O (stereo not drawn) | 9760
Nc1ncnc2c1nc(Br)n2C1OC2COP(=O)(O)O[C@@H]2C1O (stereo partly drawn) | 8780
Nc1nc(Nc2ccccc2)nc2c1ncn2[C@@H]1O[C@H](CO)[C@H](O)C1O (stereo partly drawn) | 9910
COc1ccc(NC(=O)/C=C/c2ccc(Cl)cc2)cc1 | 6550
C=CCn1c(=O)c2c(nc(-c3ccc(S(=O)(=O)O)cc3)n2C)n(C)c1=O | 10100
N[C@H](CO)C(=O)O | 10600
N#Cc1cc([N+](=O)[O-])c2sc(C(N)=O)[n+]([O-])c2c1 | 6660
